KCNQ2 block: inhibitors of rat KCNQ2 potassium channel | AID 2156 | B-score at 10 µM | 310,000 tested, 1.1% active | CHO-K1 KCNQ2, FluxOR thallium flux, 20 min; stronger effect = lower value;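 active means fluorescence ratio B-score at most minus 3 library SDs, with starting brightness B-score within 2 library SDs, cut at about -5.5 in these data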
Target sequence (O88943 whole entry, looked up): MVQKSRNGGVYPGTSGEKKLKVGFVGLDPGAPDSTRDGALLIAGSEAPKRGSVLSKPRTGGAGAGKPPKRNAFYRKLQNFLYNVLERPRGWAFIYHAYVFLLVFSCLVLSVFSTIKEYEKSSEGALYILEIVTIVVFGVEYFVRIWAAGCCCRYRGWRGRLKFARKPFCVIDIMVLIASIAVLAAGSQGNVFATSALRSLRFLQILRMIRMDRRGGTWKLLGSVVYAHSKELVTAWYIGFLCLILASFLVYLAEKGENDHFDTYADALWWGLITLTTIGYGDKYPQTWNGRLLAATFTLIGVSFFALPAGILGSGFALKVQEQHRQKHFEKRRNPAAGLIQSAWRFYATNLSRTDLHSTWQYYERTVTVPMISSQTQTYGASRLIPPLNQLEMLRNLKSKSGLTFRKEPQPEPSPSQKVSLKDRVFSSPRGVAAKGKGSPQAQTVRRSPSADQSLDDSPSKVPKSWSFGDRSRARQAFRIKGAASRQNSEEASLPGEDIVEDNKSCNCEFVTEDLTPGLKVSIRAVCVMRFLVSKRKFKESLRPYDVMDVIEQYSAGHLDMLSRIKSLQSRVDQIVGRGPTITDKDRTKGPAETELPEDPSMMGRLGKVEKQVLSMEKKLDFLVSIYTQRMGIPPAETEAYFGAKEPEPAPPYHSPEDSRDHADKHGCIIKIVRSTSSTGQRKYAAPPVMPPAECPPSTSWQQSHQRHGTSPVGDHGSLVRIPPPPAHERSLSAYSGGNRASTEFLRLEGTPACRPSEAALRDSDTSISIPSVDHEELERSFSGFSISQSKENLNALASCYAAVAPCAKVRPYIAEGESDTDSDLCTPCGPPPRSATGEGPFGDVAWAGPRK
KCNQ2 pot: potentiators of rat KCNQ2 potassium channel; AID 2239; B-score at 10 µM; 310,000 tested, 0.54% active; CHO-K1 KCNQ2, FluxOR thallium flux fluorescence; stronger effect = higher value; O88943;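 active means fluorescence ratio B-score at least 3 SD of library B-scores, with initial fluorescence B-score within 3 of them, cut at about 5.3 in these data; same plate scores as AID 2156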;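 further: B-score of peak minus minimum over baseline fluorescence ratio after K+ and Tl+ stimulus; positive B-score means potentiation of KCNQ2 with more thallium influx and brighter signal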
Kir21 confirm: confirmation of mouse Kir2.1 potassium channel inhibitors; Kir2.1-expressing cells, FluxOR thallium flux fluorescence; stronger effect = lower value; shares compounds with KCNQ2 pot; 2,300 tested, 41% active; Tl flux remaining, % of negative control (stronger effect = lower value), % at 10 µM; AID 2032;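 active means Primary-screen hit whose thallium flux fell at least 3 control SD below untreated wells in both duplicates, with normal baseline fluorescence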;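 further: 0% = blank wells without stimulus and 100% = stimulated no-compound controls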
HEK293 Tl flux: counter-screen for Kir2.1 inhibitors: effect in parental HEK293 cells. shares compounds with KCNQ2 pot. 2,300 tested, 19% active. FluxOR signal as % of negative control (100 = no effect), % at 10 µM. FluxOR thallium flux fluorescence; 0% = unstimulated blank wells;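 active means dye signal at least 3 control SD above or below untreated wells in both duplicates, raw fluorescence within 3, either direction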;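 further: percent is based on the flux ratio of peak minus minimum fluorescence over baseline F0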
CHO-K1 ctr: alters thallium flux in parental CHO-K1 cells, KCNQ2 counter-screen | AID 2282 | activity increase over 3SD of controls, % at 10 µM | FluxOR thallium flux fluorescence; zero = vehicle mean+3SD, 100% = vehicle-minus-blank window | 1,200 tested, 43% active | shares compounds with KCNQ2 pot;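 active means signal rise of at least 3 SD above the untreated control mean, in both duplicate wells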;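 further: counter screen of KCNQ2 potentiator hits so any rise reflects channel-independent effects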
KCNQ1 sel pot: human KCNQ1 counter-target activity of KCNQ2 potentiators | activation over 3SD threshold, % at 10 µM | shares compounds with KCNQ2 pot | 1,200 tested, 28% active | CHO KCNQ1 stable, FluxOR thallium flux fluorescence; beyond 3SD, as % of vehicle-control signal;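 active means fluorescence ratio rise of at least 3 SD of vehicle wells above their mean, in both replicate wells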;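 further: 0% = vehicle mean plus 3 SD and 100% = vehicle minus unstimulated blank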
KCNQ2 pot confirm: rat KCNQ2 channel potentiator confirmation; shares compounds with KCNQ2 pot; CHO-KCNQ2 cells, FluxOR thallium flux fluorescence; potentiation, less the hit threshold, % at 10 µM; 1,200 tested, 68% active; AID 2287;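 active means fluorescence ratio rising 3 SD or more over the vehicle control mean in both replicates, plus primary screen hit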;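 further: peak minus minimum thallium fluorescence divided by baseline after K/Tl stimulus; 0% = vehicle mean plus 3 SD and 100% = vehicle minus unstimulated blank difference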
Kir21 spec: mouse Kir2.1 off-target activity of KCNQ2 potentiators; HEK293 Kir2.1, FluxOR thallium flux fluorescence; 1,200 tested, 2% active; activity over 3SD threshold, % at 10 µM; shares compounds with KCNQ2 pot;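 active means fluorescence ratio rise of at least 3 SD above the vehicle-control mean, seen in both replicates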;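 further: 0% = vehicle mean plus 3 SD and 100% = vehicle minus no-stimulus blank window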
KCNQ2 W236L MoA: rat KCNQ2 W236L mutant potentiation by KCNQ2 potentiators | current increase over 3SD of negative controls (%), stronger effect = higher value, % at 25 µM | shares compounds with KCNQ2 pot | 940 tested, 10% active | CHO KCNQ2-W236L, automated patch clamp current;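 active means current increase at least 3 SD of the untreated controls above them in both duplicate recordings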
Numbers without * were called inactive; i = inactive; / = no result given. Most compounds without a hit are left out; they make up all but 1.6% or so of the library.

SMILES | KCNQ2 block | KCNQ2 pot | Kir21 confirm | HEK293 Tl flux | CHO-K1 ctr | KCNQ1 sel pot | KCNQ2 pot confirm | Kir21 spec | others
COc1ccc(/C(C)=N/NC(=O)c2ccccc2OCc2ccccc2)c(OC)c1 | i | / | / | / | / | / | / | /
NC1=NC[C@H](Cc2ccccc2)N1CCCCC1CCCCC1 | i | / | 32%* | i | / | / | / | /
CC1=C(C(=O)OCCC#N)C(c2cc3c(cc2Br)OCO3)NC(=O)N1 (stereo not given) | i | / | / | / | / | / | / | /
Cc1cc(NC(=O)CSc2nc3cc(C(=O)NCCCOC(C)C)ccc3c(=O)n2Cc2ccco2)no1 | i | / | / | / | / | / | / | /
COC(=O)CSc1nc2c(c(-c3ccc(C)o3)c1C#N)CCCC2 | i | 22* | i | i | -21 | -11 | 41* | -37 | KCNQ2 W236L MoA=i
O=C(Nc1cccc(F)c1)N(Cc1ccc(Cl)cc1)CC(O)C(F)(F)F (stereo not given) | i | 6.7* | i | i | -1 | 40* | 14* | -27 | KCNQ2 W236L MoA=i
S=c1nc(COc2ccccc2)[nH]c2ccccc12 | i | 20* | i | 479%* | 1.8* | -11 | 63* | -15 | KCNQ2 W236L MoA=i
O=C(CC12CCC(CC1)C2)NCc1ccc2c(c1)OCO2 | i | 11* | i | i | 96* | -13 | 44* | -26 | KCNQ2 W236L MoA=i
CC1CCN(CCCn2c(SCC(=O)Nc3ccccc3Cl)nc3ccccc3c2=O)CC1 | i | / | / | / | / | / | / | /
CSCC[C@H](NC(=O)OC(C)(C)C)c1nnc(SCc2cccc(F)c2)o1 | i | / | / | / | / | / | / | /
O=C(CSc1nc(=O)n2ccccc2n1)NC1CCCCC1 | i | / | / | / | / | / | / | /
C/C=C/c1ccc(OCCOCCNCc2ccccc2)c(OC)c1 | i | 0.43 | 30%* | i | / | / | / | /
Cc1cccc(N2CCN(C(=O)c3cc(S(=O)(=O)N4CCOCC4)cn3C)CC2C)c1 (stereo not given) | i | / | / | / | / | / | / | /
O=C(COc1c(Br)cc(Br)c2cccnc12)N1CCCCC1 | i | 4.6 | / | / | / | / | / | /
Fc1ccc(CSc2nnc(-c3ccncc3)o2)cc1 | i | 1.5 | / | / | / | / | / | /
CC(NC(=O)c1ccc(N2CCCC2)c([N+](=O)[O-])c1)c1ccc(S(N)(=O)=O)cc1 (stereo not given) | i | 0.01 | / | / | / | / | / | /
COc1cccc(-c2nc(N3CCN(C)CC3)c3ccccc3n2)c1O | i | / | / | / | / | / | / | /
Cc1cc(O)cc(C)c1NS(=O)(=O)c1ccc2ccccc2c1 | i | 2.7 | 56%* | i | / | / | / | /
COc1ccc(C(CNC(=O)C(C)Oc2ccc(Br)cc2)N2CCOCC2)cc1 (stereo not given) | i | / | / | / | / | / | / | /
COc1ccc(CCN(C)C(=O)c2oc3ccccc3c2C)cc1OC | i | 0.42 | 38%* | i | / | / | / | /
CC(C)(C)c1ccc(OCCC(=O)OCC(=O)Nc2ccc(N3CCOCC3)cc2)cc1 | i | 5.5* | i | i | 15* | -11 | -12 | -38 | KCNQ2 W236L MoA=i
CC(C)(C)OC(=O)N1CCC(c2cc(=O)n3[nH]cc(C(=O)Nc4ccc(F)c(Cl)c4)c3n2)CC1 | i | 2.5 | / | / | / | / | / | /
CCn1c(O)c(N=NC(=O)CNC(=O)c2ccco2)c2ccccc21 | i | 2.6 | / | / | / | / | / | /
COc1cc(CNCc2ccccn2)ccc1OCc1c(Cl)cccc1Cl | i | 0.47 | 40%* | i | / | / | / | /
CCC(C(=O)OCC(=O)Nc1cccc(OC)c1)c1ccccc1 (stereo not given) | i | / | / | / | / | / | / | /
SMILES | KCNQ2 block | KCNQ2 pot | Kir21 confirm | HEK293 Tl flux | CHO-K1 ctr | KCNQ1 sel pot | KCNQ2 pot confirm | Kir21 spec | others
O=C1c2cccc3cccc(c23)N1Cc1cccc(F)c1 | i | / | / | / | / | / | / | /
COc1ccc(C(CNC(=O)CSc2ccc(Br)cc2)N2CCOCC2)cc1 (stereo not given) | i | 1.4 | / | / | / | / | / | /
COCCCn1c(=O)c2sccc2n2c(CCCC(=O)NCc3ccccc3)nnc12 | i | 0.15 | / | / | / | / | / | /
O=C(Cn1c2c(c(-c3ccccc3)cc1=O)CCCC2)N1CCCCCC1 | i | 8.4* | i | i | 34* | 19* | 12* | -32 | KCNQ2 W236L MoA=i
CCCCCNC(=O)c1ccc2c(=O)n(CC3CCCO3)c(=O)[nH]c2c1 (stereo not given) | i | 6.1* | i | i | -10 | -28 | -12 | -41
CC1=NN(C(=O)c2ccc(Cl)cc2)C(O)(c2ccccc2)C1 (stereo not given) | i | 20* | i | i | -14 | -7 | -2 | -40 | KCNQ2 W236L MoA=i
O=S(=O)(NCCc1ccccn1)c1ccc(F)c(F)c1 | i | 6.1* | i | i | 3.1* | -14 | -7 | -36 | KCNQ2 W236L MoA=i
c1ccc(-c2ccc(-c3ccncn3)cc2)cc1 | i | 1.3 | / | / | / | / | / | /
CSc1nc(Cc2ccccc2)nc2ccccc12 | i | / | / | / | / | / | / | /
NC(=O)C1CCN(C(=O)COc2ccc3ccccc3c2Br)CC1 | i | / | / | / | / | / | / | /
O=c1oc2cc(O)ccc2c2c1CCCC2 | i | 0.87 | i | i | / | / | / | /
CCC(CC)NC(=O)c1ccccc1Oc1ccccc1 | i | / | 55%* | i | / | / | / | /
COc1ccc(NC(=O)c2ccc(Br)c(S(=O)(=O)N3CCOCC3)c2)cc1 | i | 2.7 | / | / | / | / | / | /
Cn1c(CBr)c(C(=O)c2ccc([N+](=O)[O-])cc2)c(=O)n(C)c1=O | i | 0.5 | / | / | / | / | / | /
COc1cc(/C=C2\SC(=S)N(NC(=O)c3ccccc3O)C2=O)ccc1O | i | / | / | / | / | / | / | /
COC(=O)C1=C[C@@H](C(=O)OC)[C@@H]2C3=C(C(=O)[C@@]2(C)NC(=O)c2ccccc2)[C@H](C)C(C(=O)OC)=C(C(=O)OC)[C@@H]3C1 | i | / | / | / | / | / | / | /
N#Cc1c(NC(=O)C2CC(Cl)=CCC2C(=O)O)sc2c1CCCC2 (stereo not given) | i | 0.33 | / | / | / | / | / | /
COc1ccccc1C(=O)NCCC(=O)NNC(=O)c1ccccc1O | i | / | / | / | / | / | / | /
COc1ccc(-c2csc3nc[nH]c(=O)c23)cc1OC | i | 1.1 | / | / | / | / | / | /
CN(CC(=O)Nc1cccc(F)c1)C(=O)CCCN1C(=O)c2cccc3cccc(c23)C1=O | i | / | / | / | / | / | / | /
COc1ccc(C=C(c2nc3ccccc3s2)c2nc3ccccc3s2)cc1O | i | / | / | / | / | / | / | /
CC(C)CCNCC(O)CON=C1c2ccccc2-c2ccccc21 (stereo not given) | i | / | / | / | / | / | / | /
CC(=O)NC(Cc1ccccc1F)C(=O)NC1CCN(S(=O)(=O)c2ccccc2)CC1 (stereo not given) | i | 0.37 | / | / | / | / | / | /
O=C(/C(=C\c1ccccc1)c1nc2ccccc2[nH]1)c1ccc(Cl)cc1 | i | 0.99 | / | / | / | / | / | /
CN(Cc1ccccc1)C(=O)NC1CCCCC1 | i | / | / | / | / | / | / | /
